According to ChEMBL document CHEMBL4513216, “Probing the Open Global Health Chemical Diversity Library for Multistage-Active Starting Points for Next-Generation Antimalarials” (ACS Infect Dis, 2020):
About 8,600 (12%) of roughly 69,000 compounds showed an effect of 50% or more. The sample holds strong results, similar compounds and a random draw of the others, so the mix is not that of the screen.

test system: Plasmodium berghei; test: Screen against P. berghei liver stage (PbLuc), transformed with Luciferase, at 10uM; assay type: functional, HepG2; conditions: tested at 10 uM

Compound | INHIBITION
COc1c(CNCc2ccc(C(=O)N(C)C)cc2)c(C)nn1C | 56.3%
CC(c1nncn1C)n1cc(-c2cc(CN3CCCC3)cs2)nn1 (centres undefined) | 57.2%
c1cnnc(N2CCCC2CNCc2cccs2)c1 (centres undefined) | 19.5%
COc1cccc(CNC(=O)C(C)n2ccnc2C(C)C)c1OC (centres undefined) | 62.1%
Cn1cc(C2CCCN2C(=O)COCCOc2ccccc2)cn1 (centres undefined) | 44.1%
O=C(NCCCN1CCOCC1)c1ccc(-c2ccccc2)[nH]c1=O | 41.4%
CN1[C@H](Cn2cccn2)C[C@@H]2CN(Cc3cccs3)CC[C@@H]21 | 28.3%
CC1=NOC2(CCN(Cc3c[nH]c4ccccc34)CC2)C1 | 43.3%
Cc1nn(C)c(C)c1OCC(=O)NCc1cccc(C(=O)O)c1 | 38.6%
CC(C)(C)SCC(=O)NCCc1csc(N2CCCC2)n1 | 78.2%
O=C(c1ccc(N2CCCC2)nc1)N1CCCC(n2cncn2)C1 (centres undefined) | -29.5%
CCc1noc(CS(=O)(=O)CC(=O)N2c3ccccc3CC2C)n1 (centres undefined) | -21%
COCC1(Nc2nc(C)nc3c2cnn3C)CCCC1 | 81.6%
CN(C)CCNC(=O)c1ccc2c(-c3nccs3)noc2c1 | -33%
NCc1cnn(-c2ccccc2C(=O)NCc2ccncc2)c1 | 17.1%
O=S(=O)(c1cn[nH]c1)N1C[C@@H](O)[C@H](N2CCc3ccccc3C2)C1 | -51.3%
COc1ccc(S(=O)(=O)NCC(O)c2sccc2C)cc1Cl (centres undefined) | 51.7%
Fc1cccc(-c2nc(CN3CCCC(Cn4cncn4)C3)co2)c1 (centres undefined) | 11.9%
CC(C)Oc1ncnc2c1CCN(Cc1cccs1)CC2 | 40.7%
COc1cccc(CN2CCc3nc(C(N)=O)sc3CC2)c1 | 2.41%
OCCOc1cc(F)ccc1NCc1nc(-c2cccs2)no1 | 12.8%
CN(C)CC(=O)N1CCC2(CC1)CN(c1ccsc1)C(=O)CO2 | 47.2%
COc1ccccc1N1CCN(C(=O)CCn2nnnc2C)CC1(C)C | 51.8%
O=C(c1cnccn1)N1C[C@@H](c2ccccc2)[C@@]2(CCNC2=O)C1 | 74.8%
CCOC[C@@H]1CC[C@H]2[C@H](CCN2S(=O)(=O)Cc2ccccc2)O1 | 57.1%

Compound | INHIBITION
CN(C)C(=O)N1CC[C@@H](O)[C@@H]1Cc1ccccc1 | -14.7%
CN1CC(c2ccccc2)CC2(CCN(Cc3ncc[nH]3)CC2)C1 (centres undefined) | 49.9%
CCc1cnc(CN(C)C2CCN(CCS(C)(=O)=O)C2)o1 (centres undefined) | 36.8%
Cc1csc(CN(C)C(=O)c2cccc(CCC(C)(C)O)c2)n1 | 34.9%
Cc1c(C(=O)N2CCN(C)[C@@H]3CS(=O)(=O)C[C@@H]32)[nH]c2ccc(F)cc12 | 43%
O=C(C1CCC1)N1CCCC(c2ccnc(Nc3cnccn3)n2)C1 (centres undefined) | -14.1%
Cc1cc(NCCc2cnccn2)nc(-c2ccccc2O)n1 | 17.5%
CC(NC(=O)CNCCn1cccn1)c1ccc2c(c1)OCCO2 (centres undefined) | 24.8%
Cc1nc(CN2CCC(NS(C)(=O)=O)CC2)co1 | 34%
Cc1ccc(C)c(C(=O)CN2C(=O)c3ccccc3CS2(=O)=O)c1 | 56.8%
Cc1ccc(C(=O)NCC(c2cnn(C)c2)N(C)C)c(O)c1 (centres undefined) | 1.19%
CC(C)C(=O)N1CCCC2(CCCN2CC2CCCC2)C1 (centres undefined) | -26.5%
CS(=O)(=O)CCNC1CCCN(Cc2noc(C3CC3)n2)C1 (centres undefined) | 40.4%
O=c1c2ccccc2cnn1Cc1cncn1C1CC1 | 0.33%
CC(=O)N1CCCC1c1cccc(Cc2ccccc2Cl)n1 (centres undefined) | 38.2%
CCc1c(C(=O)N2C[C@@H]3CC[C@H]2CN(c2cnccn2)C3)csc1C | -59.5%
Cc1cc(C(=O)N2CCCCC2c2nc3cc(F)ccc3[nH]2)no1 (centres undefined) | 4.97%
Cc1nc(CNc2nc3c(s2)c(C)nn3C)cs1 | 40.8%
CN(Cc1cnn(C)c1)C(=O)NCc1nnc2n1CCC2 | -22.6%
Cc1ccc(CN2CCC(c3cnccn3)CC2)s1 | 18.9535%
O=C1CC2(CCSC2)C(=O)N1Cc1ncc(-c2cccc(F)c2)o1 (centres undefined) | -26.8%
Cc1nn(C)c(Cl)c1C1CCCN1Cc1nc(C2CC2)no1 (centres undefined) | 37.4%
O=C(CN1CCCCC1=O)N1CCC2(CC1)[C@H](O)C[C@@H]2O | 44%
Cn1cc(C2COC3(CCN(C(=O)c4ccc(F)cc4)CC3)C2)cn1 (centres undefined) | 18.2%
